Among the data in the antibiotic and cytotoxicity screens of Wong et al. (2023) are cytotoxicity call values, retold here.

Hit rate of the full screen: of about 39,000 compounds, about 1,500 (3.8%) were called active. For the sample, actives were picked, then their nearest neighbours and some compounds at random.

This assay concerns HSkMC (human skeletal muscle cells). Kind of assay: cytotoxicity call (relative viability < 0.9). Conditions: 10 µM.
`C[C@]12CC[C@](C)(O1)[C@H](C(=O)O)[C@@H]2C(=O)O`: the cytotoxicity call is “inactive”.
For the compound `O=C(O)C[C@@H]1CC[C@H]2NC[C@@H](O)COC[C@@H]2O1`, the cytotoxicity call was “inactive”.
`NCC1(c2c(F)cc(F)cc2F)CC1`: the cytotoxicity call was “inactive”.
As for `Cc1scc(CCN)c1C`, the cytotoxicity call is “inactive”.
With `C(=N/C12CN3CN(CN(C3)C1)C2)/c1cccnc1` the entry was “inactive”; with `O=c1cccc2n1C[C@@H]1C[C@H]2CN(C[C@H](O)/C=N/n2cnnc2)C1`, “inactive”.
`N#Cc1c(Cl)c(Cl)c(Cl)c(C#N)c1Cl`: the cytotoxicity call was “active”.
In the case of `C[C@]12CC[C@]3(C)OC[C@](CO)(CO1)N23`, the cytotoxicity call was “inactive”.
Turning to `COCC(=O)N[C@@H]1[C@@H]2CNC[C@@H]21`, the cytotoxicity call is “inactive”.
For `c1ccc(-c2ccncc2)cc1`, the cytotoxicity call was “inactive”.
For the compound `O=C1N[C@@H]2C(=C[C@H](O)[C@@H](O)[C@H]2O)c2cc3c(c(O)c21)OCO3`, the cytotoxicity call is “active”.
Under `COc1cccc2c1C(=O)c1c(O)c3c(c(O)c1C2=O)C[C@@](O)(C(=O)CO)C[C@@H]3O[C@H]1C[C@H](N2CCO[C@H](OC)C2)[C@H](O)[C@H](C)O1` stands “active”.
Regarding `COc1ccn(C)c(=O)c1C#N`, the cytotoxicity call is “inactive”.
Take `CC(C)N(C)C[C@H]1CO[C@]2(CNCCOC2)C1`: the cytotoxicity call is “inactive”.
Consider `CCCCC[C@H]1C(=O)O[C@H](C)[C@H](NC(=O)c2cccc(NC=O)c2O)C(=O)O[C@@H](C)[C@@H]1OC(=O)CC(C)C`, for which the cytotoxicity call is “inactive”.
As to `N[C@@H](Cc1ccc(O)cc1)C(=O)NCC(=O)NCC(=O)O`, the cytotoxicity call was “inactive”.
Consider `CC1(C)C(=O)C=CC2(C)C1CC(O)C1(C)C2CCC2(C)C(c3ccoc3)OC(=O)C3OC321` (stereo not drawn), for which the cytotoxicity call was “inactive”.
Under `C=CCC1(O)CCC2C3CCC4=CC(=O)CCC4=C3C=CC21C` (stereo not drawn) stands “inactive”.
Consider `Cc1cc(C(C#N)c2ccc(Cl)cc2)c(Cl)cc1NC(=O)c1cc(I)cc(I)c1O` (stereo not drawn), for which the cytotoxicity call is “inactive”.
With `CO[C@H]1[C@H](O)[C@@H](O[C@H]2[C@@H](C)O[C@@H](O[C@H]3[C@H](C)O[C@H](O[C@H]4CC[C@@]5(C)[C@@H](CC[C@@]6(O)[C@@H]5C[C@@H](O)[C@]5(C)[C@]6(O)CC[C@@]5(O)[C@@H](C)O)C4)C[C@@H]3OC)C[C@H]2OC)O[C@@H](C)[C@H]1O`, the cytotoxicity call is “inactive”.
For the compound `CCNC(=O)[C@H]1O[C@H](n2cnc3c(N)ncnc32)[C@@H](O)[C@@H]1O`, the cytotoxicity call was “inactive”.
For `O=C([O-])Cc1ccccc1.[Na+]`, the cytotoxicity call is “inactive”.
Consider `CC1=C2CC3C(CC=C4CC(O)CCC43C)C2CCC12OC1CC(C)CNC1C2C` (stereo not drawn), for which the cytotoxicity call was “inactive”.
With `CN[C@H]1C[C@@H](N)[C@H](O)[C@@H](O[C@@H]2O[C@H](CO)[C@H](O)[C@@H]3O[C@@]4(O[C@H]23)O[C@H]([C@@H](N)CO)[C@H](O)[C@H](O)[C@H]4O)[C@@H]1O` the entry was “active”; with `C[C@H]1CN(C)[C@@H](C)C[C@@H]1n1[nH]c(=O)cc1N`, “inactive”; with `CN(C)c1ccc(CCN)cc1`, “inactive”.
For `N.N.[Cl][Pt][Cl]`, the cytotoxicity call was “inactive”.
As for `C[C@]12C(=O)OC(=O)[C@]1(C)[C@H]1CC[C@H]2O1`, the cytotoxicity call was “active”.
Under `COc1ccc(C2(CN)CCCC2)cc1` stands “inactive”; under `CC12CCC3C(CCC4CC(O)CCC43C)C1CCC2O` (stereo not drawn), “inactive”; under `O.O.O.O=C([O-])C1[O][Sb]2[O]C(=O)C([O]2)C(C(=O)[O-])[O][Sb]2[O]C(=O)C1[O]2.[K+].[K+]` (stereo not drawn), “inactive”.
Turning to `CC(C)C12OC1C1OC13C1(C)CCC4=C(COC4=O)C1CC1OC13C2O` (stereo not drawn), the cytotoxicity call was “inactive”.
Consider `C[C@H]1[C@H](O)[C@@H](C)/C=C\C=C/CC\C=C/C=C\C=C/C=C\[C@@H](O[C@@H]2O[C@H](C)[C@@H](O)[C@H](N)[C@@H]2O)C[C@H]2O[C@@](O)(C[C@@H](O)[C@@H]2C(=O)O)C[C@@H](O)[C@@H](O)CC[C@@H](O)C[C@@H](O)C[C@@H](O)CC(=O)O[C@H]1C`, for which the cytotoxicity call is “inactive”.
Under `CC[C@H]1/C=C/C=C/C[C@@H](C)[C@H](O)[C@@](C)(O)C(=O)[C@@H](C)[C@H](O)[C@@H](C)C(=O)[C@@H](C)[C@H](O)[C@@H](C)/C=C/C(=O)O[C@@H]2[C@H](C)[C@H](CC1)O[C@]1(CC[C@H](C)[C@H](C[C@@H](C)O)O1)[C@H]2C` stands “active”.
`O=[N+]([O-])c1ccc(N(CCO)CCO)c2c1no[n+]2[O-]`: the cytotoxicity call was “active”.
As for `Cc1cc(N2CCN(C)CC2)ncn1`, the cytotoxicity call was “inactive”.
Take `CCOc1ccc(CN)cn1`: the cytotoxicity call is “inactive”.
`O=c1cccc2n1C[C@@H]1C[C@H]2CN(CCO)C1`: the cytotoxicity call is “inactive”.
With `O=c1[nH]c2ccccc2n1C1CCN(Cc2ccc(-c3nc4cc5[nH]cnc5cc4nc3-c3ccccc3)cc2)CC1` the entry was “active”.
As for `O=C(NC(O)C(Cl)(Cl)Cl)NC(O)C(Cl)(Cl)Cl` (stereo not drawn), the cytotoxicity call is “inactive”.
With `NC[C@@H](O)c1ccccc1` the entry was “inactive”.
Under `Oc1ccc(Cl)cc1Cc1cc(Cl)ccc1O` stands “inactive”; under `CCCCOC(=O)C1=CC(=O)CC(C)(C)O1`, “inactive”; under `CC(=O)OC1CC2C(C)(C)C(=O)C=CC2(C)C2CCC3(C)C(=CC(=O)OC3c3ccoc3)C12C` (stereo not drawn), “inactive”.
As for `CCCCCCCCCC(=O)O[C@@H]1[C@@H](C)[C@@]2(O)[C@@H](C=C(CO)C[C@]3(O)C(=O)C(C)=C[C@@H]23)[C@@H]2C(C)(C)[C@]12OC(=O)CCCCCCCCC`, the cytotoxicity call is “inactive”.
In the case of `CC(C)Oc1ccc(CCN)cc1`, the cytotoxicity call is “inactive”.
Turning to `CC[C@@H](C)C(=O)O[C@H]1[C@H](O)[C@H]2[C@@H](CN3C[C@@H](C)CC[C@@H]3[C@@]2(C)O)[C@H]2C[C@]34O[C@]5(O)[C@@H](OC(=O)[C@@](C)(O)[C@@H](C)O)CC[C@@]3(C)[C@@H]5[C@@H](OC(C)=O)[C@@H](OC(C)=O)[C@@H]4[C@@]21O`, the cytotoxicity call is “inactive”.
For `COCC12CN(C=O)C3C4C(OC)C1C3(C(OC)CC2O)C1CC2(O)C(OC)C(O)C4(OC(C)=O)C1C2OC(=O)c1ccccc1` (stereo not drawn), the cytotoxicity call is “inactive”.
On to `CC(C)n1cnnc1CCN`, for which the cytotoxicity call is “inactive”.
Take `Clc1ccc(C(c2ccc(Cl)cc2)C(Cl)(Cl)Cl)cc1`: the cytotoxicity call was “inactive”.
`C[N+]1(C)CCCC(OC(=O)C(O)(c2ccccc2)c2ccccc2)C1.[Br-]` (stereo not drawn): the cytotoxicity call is “inactive”.
As for `[N-]=[N+]=NCc1ccccc1C[C@]1(C(=O)NCc2ccccc2)N=C(c2ccc(OCCCO)cc2)O[C@H]1c1ccccc1N=[N+]=[N-]`, the cytotoxicity call was “inactive”.
For `CNC(=O)Oc1cccc2ccccc12`, the cytotoxicity call is “inactive”.
With `c1cc2c(cc1CN1CCNCC1)OCO2`, the cytotoxicity call is “inactive”.
Turning to `Cc1ccc2[nH]cc(C[C@@H](C)N)c2c1`, the cytotoxicity call was “inactive”.
In the case of `CC1OC(OC2C=C3CCC4C(CCC5(C)C(c6ccc(=O)oc6)CCC45O)C3(C)CC2)C(O)C(O)C1O` (stereo not drawn), the cytotoxicity call is “active”.
With `CC1OC(OC2C(O)C(O)C(O)C(O)C2O)C(N)CC1NC(=N)C(=O)O.Cl` (stereo not drawn) the entry was “inactive”; with `C[N+]12CCC(CC1)C(OC(=O)C(O)(c1ccccc1)c1ccccc1)C2.[Br-]` (stereo not drawn), “inactive”.
As to `C[C@]12CC[C@H](Cl)C[C@@H]1CC[C@@H]1[C@@H]2CC[C@]2(C)C(=O)CC[C@@H]12`, the cytotoxicity call was “inactive”.
Regarding `CCn1nc(-c2cccnc2)nc2c(=O)n(C)c(=O)nc1-2`, the cytotoxicity call is “active”.
With `O=C1C=C2C(=CCO[C@@H]2O)O1` the entry was “inactive”; with `Cl.Oc1noc2c1CCNC2`, “inactive”; with `CCN1C(=O)/C(=C/c2ccc[nH]2)C(=O)NC1=S`, “inactive”.
As to `CC(=O)OC1C(=O)C2(C)C(O)CC3OCC3(OC(C)=O)C2C(OC(=O)c2ccccc2)C2(O)CC(O)C(C)=C1C2(C)C` (stereo not drawn), the cytotoxicity call was “inactive”.
Regarding `CCC1=C[C@@H]2[C@H](C1)C[C@]2(CN)CC(=O)O`, the cytotoxicity call was “inactive”.
As for `COc1c(C[C@@H](C)O)c2c3c(C[C@@H](C)O)c(OC)c(=O)c4c(O)cc5c(c6c(cc(O)c(c1=O)c62)OCO5)c43`, the cytotoxicity call was “active”.
Under `[N-]=[N+]=NCC(=O)N1CCOCC1` stands “inactive”.
With `COc1cc2c(cc1OC)C1C(=O)c3ccc4c(c3OC1CO2)CC(C(C)C)O4` (stereo not drawn), the cytotoxicity call is “inactive”.
For the compound `CC12CCC(O)CC1CCC1C2CC(O)C2(C)C(C3=CC(=O)OC3)CCC12O` (stereo not drawn), the cytotoxicity call is “active”.
For the compound `CC1=C[C@H]2O[C@@H]3[C@H](O)[C@@H](O[C@H]4O[C@H](CO)[C@@H](O)[C@H](O)[C@H]4O)[C@](C)([C@@]2(CO)CC1)[C@]31CO1`, the cytotoxicity call is “active”.
Consider `O=C(O)C=CC(=O)O.c1ccc2nc(N3CCNCC3)ccc2c1`, for which the cytotoxicity call was “inactive”.
As for `CN(C)C(=O)[C@@]1(Cc2ccccc2CN=[N+]=[N-])N=C(c2ccc(OCCCO)cc2)O[C@H]1c1ccccc1N=[N+]=[N-]`, the cytotoxicity call was “inactive”.
In the case of `O=C(O)Cc1cccnc1C(=O)O`, the cytotoxicity call was “inactive”.
For `C[C@]12CCC(=O)C[C@@H]1CC[C@@H]1[C@@H]2CC[C@]2(C)C(=O)CC[C@@H]12` [5alpha-ANDROSTAN-3,17-DIONE ], the cytotoxicity call is “inactive”.
For the compound `N=C(N)N/N=C/c1ccc2c(c1)OCO2`, the cytotoxicity call is “inactive”.
With `NCC(=O)c1ccccc1`, the cytotoxicity call is “inactive”.
Regarding `N#CC[N+]12CCN(CC1)CC2`, the cytotoxicity call was “inactive”.
Turning to `CC(=O)OC1C2CCC3C(C)(O)C4CC(O)C(C)(C)C4(O)C(O)CC13CC2(C)O` (stereo not drawn), the cytotoxicity call is “inactive”.
Under `C=C(C)[C@@H]1[C@H]2OC(=O)[C@H]1[C@]1(O)C[C@H]3O[C@]34C(=O)O[C@H]2[C@]14C` stands “inactive”; under `CCOCC(=O)N[C@H]1CCSC1=O`, “inactive”.
`O=C1CO[C@]2(CNCCOC2)CN1CC1CC1`: the cytotoxicity call is “inactive”.
Under `Cl.Cn1c(CCCC(=O)O)nc2cc(N(CCCl)CCCl)ccc21` stands “inactive”.
Under `CC[C@@H]1/C=C/C=C/C[C@H](C)[C@@H](O)[C@](C)(O)C(=O)[C@H](C)[C@@H](O)[C@H](C)C(=O)[C@H](C)[C@@H](O)[C@H](C)/C=C/C(=O)O[C@H]2[C@@H](C)[C@@H](CC1)O[C@@]1(CC[C@@H](C)[C@@H](C[C@H](C)O)O1)[C@@H]2C` stands “inactive”; under `Cc1n[nH]c(=O)nc1N1CCN(C)CC1`, “inactive”; under `CC(C)=CCCC1(C)C=Cc2c(O)c3c(c(CC=C(C)C)c2O1)OC12C(=CC4CC1C(C)(C)OC2(CC=C(C)C(=O)O)C4O)C3=O` (stereo not drawn), “active”.
For `CC1=C(O)C(=O)C=C2C1=CC=C1C2(C)CCC2(C)C3CC(C)(C(=O)O)CCC3(C)CCC12C` (stereo not drawn), the cytotoxicity call is “active”.
As to `COC(=O)[C@]1(Cc2ccccc2CN=[N+]=[N-])N=C(c2ccc(OCCCO)cc2)O[C@@H]1c1ccccc1CN=[N+]=[N-]`, the cytotoxicity call is “inactive”.
In the case of `C#CC1(O)CCC2C3CCC4=CC(=O)CCC4(C)C3CCC21C` (stereo not drawn), the cytotoxicity call was “inactive”.
